# Experimental data reported in PubChem BioAssay (NCI).
# Compounds without any hit were thinned out: in the full panel of roughly 79,000, 15% have a hit. A number with no mark means an inactive call. Active and inactive are the calls of the source. Rule as the data show it: active = growth inhibition above about 70%; inactive = the rest.
# Experiments:
# [1] = NCI Yeast Anticancer Drug Screen. Data for the rad52 strain (AID 147);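 also: 0% = growth of vehicle-treated control cultures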; conditions: S. cerevisiae rad52 mutant growth inhibition, hits give high values
# Outline: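 Measured: yeast growth inhibition. System: strain with a defined DNA damage repair alteration. Reference: vehicle-treated control cultures.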
# [2] = NCI Yeast Anticancer Drug Screen. Data for the wt1 strain (AID 149);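 also: 0% = growth of vehicle-treated wt1 cultures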; conditions: S. cerevisiae wt1 strain (SPY 50644) growth inhibition, hits give high values
# Outline: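 Vehicle-normalised growth inhibition; strain wt1; compound exposure.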
# [3] = NCI Yeast Anticancer Drug Screen. Data for the rad50EPP+ strain (AID 151);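 also: 0% = growth of vehicle-treated control cultures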; conditions: S. cerevisiae rad50 mutant strain, hits give high values
# Outline: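 One strain with a rad50 alteration (rad50EPP+) was compound-treated, its growth then compared to that of vehicle controls.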
# [4] = NCI Yeast Anticancer Drug Screen. Data for the mgt1 strain (AID 153); conditions: S. cerevisiae mgt1 mutant growth inhibition, hits give high values
# Outline: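 After exposure of the mgt1 yeast mutant to compound, growth was measured and reported as inhibition compared with vehicle controls.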
# [5] = NCI Yeast Anticancer Drug Screen. Data for the rad50 strain (AID 155);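 also: 0% = growth of vehicle-only cultures of the same strain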; conditions: S. cerevisiae rad50 strain growth inhibition, hits give high values
# Outline: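 A DNA repair-deficient yeast mutant serves as the test organism; compound-induced growth inhibition is calculated against vehicle-treated cells.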
# [6] = NCI Yeast Anticancer Drug Screen. Data for the mec2-1 strain (AID 157); conditions: S. cerevisiae mec2-1 strain, hits give high values
# Outline: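 Test agents were screened against the mec2-1 yeast strain, with defined DNA repair or cell cycle alteration. Growth was scored as inhibition against vehicle-only controls.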
# [7] = NCI Yeast Anticancer Drug Screen. Data for the rad14 strain (AID 159);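 also: 0% = growth of vehicle-treated control cultures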; conditions: S. cerevisiae rad14 strain growth inhibition, hits give high values
# Outline: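 Vehicle-treated cultures served as the baseline for growth inhibition of a DNA repair-mutant yeast strain exposed to each compound.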
# [8] = NCI Yeast Anticancer Drug Screen. Data for the sgs1 mgt1 strain (AID 161);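 also: 0% = growth of cultures given vehicle only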; conditions: S. cerevisiae sgs1 mgt1 strain, hits give high values
# Outline: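 Mutant yeast exposed to compound; growth scored against vehicle-only wells.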
# [9] = NCI Yeast Anticancer Drug Screen. Data for the CLN2oe strain (AID 163);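 also: 0% = growth of vehicle-only control cultures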; conditions: S. cerevisiae CLN2oe strain, hits give high values
# Outline: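 Here, growth inhibition in a cell-cycle-altered yeast strain after compound exposure was quantified against vehicle control growth.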
# [10] = NCI Yeast Anticancer Drug Screen. Data for the cln2 rad14 strain (AID 165);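 also: 0% = growth equal to vehicle treated cultures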; conditions: S. cerevisiae cln2 rad14 strain, hits give high values
# Outline: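 Growth of compound-exposed yeast (cln2 rad14 genotype) measured and expressed as inhibition relative to vehicle.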
# [11] = NCI Yeast Anticancer Drug Screen. Data for the bub3 strain (AID 167); conditions: S. cerevisiae bub3 mutant strain, hits give high values
# Outline: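 Inhibition values come from growth of compound-treated mutant yeast normalised to vehicle-treated controls.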
# [12] = NCI Yeast Anticancer Drug Screen. Data for the wt2 strain (AID 169);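 also: 0% = growth of vehicle-treated yeast cultures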; conditions: S. cerevisiae wt2 strain growth inhibition, hits give high values
# Outline: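 Genetically defined yeast strains from a DNA-repair/cell-cycle panel were used. Compound-exposed yeast growth was measured, and the inhibition was calculated relative to vehicle treatment.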
# [13] = NCI Yeast Anticancer Drug Screen. Data for the mlh1 strain (AID 171);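 also: 0% = growth of vehicle-treated control cultures of the same strain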; conditions: S. cerevisiae mlh1 strain growth inhibition, hits give high values
# Outline: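 Here the genetically defined yeast mutant is grown with each compound, and the extent to which its growth falls below that of vehicle-exposed cells is reported.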
# [14] = NCI Yeast Anticancer Drug Screen. Data for the sgs1 strain (AID 173);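 also: 0% = growth of vehicle-only control cultures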; conditions: S. cerevisiae sgs1 mutant, hits give high values
# Outline: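 Relative growth inhibition, referenced to vehicle, was determined in a yeast strain with a defined alteration affecting DNA damage repair or cell cycle control after compound exposure.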
# [15] = NCI Yeast Anticancer Drug Screen. Data for the mlh1 rad18 strain (AID 175); conditions: S. cerevisiae mlh1 rad18 strain growth inhibition, hits give high values
# Outline: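 In this whole-cell yeast screen, a strain with altered DNA damage repair is challenged with compound, and its growth is measured against matched vehicle-treated controls.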
# [16] = NCI Yeast Anticancer Drug Screen. Data for the rad18 strain (AID 177); conditions: S. cerevisiae rad18 mutant growth inhibition, hits give high values
# Outline: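 Screen uses a yeast strain with a defined lesion in DNA damage repair; compound effect is read as loss of growth compared to untreated vehicle cultures.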
# [17] = at 5.0 µM (retest, dose inferred, filed as 0.5)
# [18] = at 50.0 µM (retest, dose inferred, filed as 5.0)
smiles,measurement,setting,value
Oc1c2c(c(O)c3ccccc13)C1(N=N2)c2ccccc2Oc2ccccc21,growth inhibition,[1]; at 1.2 µM,20%
same,growth inhibition,[1]; at 3.7 µM,72% (active)
same,growth inhibition,[1]; at 11.0 µM,98% (active)
same,growth inhibition,[1]; at 33.0 µM,97% (active)
same,growth inhibition,[1]; at 100.0 µM,93% (active)
same,growth inhibition,[2]; at 1.2 µM,2%
same,growth inhibition,[2]; at 3.7 µM,34%
same,growth inhibition,[2]; at 11.0 µM,98% (active)
same,growth inhibition,[2]; at 33.0 µM,98% (active)
same,growth inhibition,[2]; at 100.0 µM,96% (active)
same,growth inhibition,[3]; at 1.2 µM,8%
same,growth inhibition,[3]; at 3.7 µM,54%
same,growth inhibition,[3]; at 11.0 µM,93% (active)
same,growth inhibition,[3]; at 33.0 µM,95% (active)
same,growth inhibition,[3]; at 100.0 µM,85% (active)
same,growth inhibition,[4]; at 1.2 µM,10%
same,growth inhibition,[4]; at 3.7 µM,47%
same,growth inhibition,[4]; at 11.0 µM,98% (active)
same,growth inhibition,[4]; at 33.0 µM,97% (active)
same,growth inhibition,[4]; at 100.0 µM,94% (active)
same,growth inhibition,[5]; at 1.2 µM,17%
same,growth inhibition,[5]; at 3.7 µM,82% (active)
same,growth inhibition,[5]; [17],46%
same,growth inhibition,[5]; at 11.0 µM,98% (active)
same,growth inhibition,[5]; at 33.0 µM,94% (active)
same,growth inhibition,[5]; [18],98% (active)
same,growth inhibition,[5]; at 50.0 µM,98.5% (active)
same,growth inhibition,[5]; at 100.0 µM,90% (active)
same,growth inhibition,[6]; at 1.2 µM,10%
same,growth inhibition,[6]; at 3.7 µM,44%
same,growth inhibition,[6]; [17],31%
same,growth inhibition,[6]; at 11.0 µM,98% (active)
same,growth inhibition,[6]; at 33.0 µM,97% (active)
same,growth inhibition,[6]; [18],98% (active)
same,growth inhibition,[6]; at 50.0 µM,98.7% (active)
same,growth inhibition,[6]; at 100.0 µM,94% (active)
same,growth inhibition,[7]; at 1.2 µM,17%
same,growth inhibition,[7]; at 3.7 µM,44%
same,growth inhibition,[7]; at 11.0 µM,98% (active)
same,growth inhibition,[7]; at 33.0 µM,96% (active)
same,growth inhibition,[7]; at 100.0 µM,92% (active)
same,growth inhibition,[8]; [17],57%
same,growth inhibition,[8]; [18],98% (active)
same,growth inhibition,[8]; at 50.0 µM,98.6% (active)
same,growth inhibition,[9]; at 1.2 µM,15%
same,growth inhibition,[9]; at 3.7 µM,39%
same,growth inhibition,[9]; at 11.0 µM,98% (active)
same,growth inhibition,[9]; at 33.0 µM,95% (active)
same,growth inhibition,[9]; at 100.0 µM,88% (active)
same,growth inhibition,[10]; [17],19%
same,growth inhibition,[10]; [18],97% (active)
same,growth inhibition,[10]; at 50.0 µM,92.2% (active)
same,growth inhibition,[11]; at 1.2 µM,8%
same,growth inhibition,[11]; at 3.7 µM,62%
same,growth inhibition,[11]; [17],21%
same,growth inhibition,[11]; at 11.0 µM,98% (active)
same,growth inhibition,[11]; at 33.0 µM,96% (active)
same,growth inhibition,[11]; [18],97% (active)
same,growth inhibition,[11]; at 50.0 µM,99% (active)
same,growth inhibition,[11]; at 100.0 µM,93% (active)
same,growth inhibition,[12]; at 1.2 µM,4%
same,growth inhibition,[12]; at 3.7 µM,49%
same,growth inhibition,[12]; at 11.0 µM,98% (active)
same,growth inhibition,[12]; at 33.0 µM,97% (active)
same,growth inhibition,[12]; at 100.0 µM,94% (active)
same,growth inhibition,[13]; at 1.2 µM,13%
same,growth inhibition,[13]; at 3.7 µM,43%
same,growth inhibition,[13]; at 11.0 µM,98% (active)
same,growth inhibition,[13]; at 33.0 µM,97% (active)
same,growth inhibition,[13]; at 100.0 µM,94% (active)
same,growth inhibition,[14]; at 1.2 µM,14%
same,growth inhibition,[14]; at 3.7 µM,81% (active)
same,growth inhibition,[14]; at 11.0 µM,98% (active)
same,growth inhibition,[14]; at 33.0 µM,98% (active)
same,growth inhibition,[14]; at 100.0 µM,95% (active)
same,growth inhibition,[15]; [17],42%
same,growth inhibition,[15]; [18],98% (active)
same,growth inhibition,[15]; at 50.0 µM,98% (active)
same,growth inhibition,[16]; at 1.2 µM,18%
same,growth inhibition,[16]; at 3.7 µM,74% (active)
same,growth inhibition,[16]; at 11.0 µM,98% (active)
same,growth inhibition,[16]; at 33.0 µM,96% (active)
same,growth inhibition,[16]; at 100.0 µM,92% (active)
